Only some compounds are listed: those with a hit (about 1.6% of all), similar ones and a draw of the others.
KCNQ2 enhance – potentiators of rat KCNQ2 potassium channel; O88943; B-score at 10 µM; CHO-K1 KCNQ2, FluxOR thallium flux fluorescence; stronger effect = higher value; hit rate 0.54% among 310,000;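 active = fluorescence ratio B-score at least 3 SD of library B-scores, with initial fluorescence B-score within 3 of them, cut at about 5.3 in these data; same plate scores as AID 2156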;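 also: B-score of peak minus minimum over baseline fluorescence ratio after K+ and Tl+ stimulus; positive B-score means potentiation of KCNQ2 with more thallium influx and brighter signal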
Target sequence (O88943 whole entry, looked up): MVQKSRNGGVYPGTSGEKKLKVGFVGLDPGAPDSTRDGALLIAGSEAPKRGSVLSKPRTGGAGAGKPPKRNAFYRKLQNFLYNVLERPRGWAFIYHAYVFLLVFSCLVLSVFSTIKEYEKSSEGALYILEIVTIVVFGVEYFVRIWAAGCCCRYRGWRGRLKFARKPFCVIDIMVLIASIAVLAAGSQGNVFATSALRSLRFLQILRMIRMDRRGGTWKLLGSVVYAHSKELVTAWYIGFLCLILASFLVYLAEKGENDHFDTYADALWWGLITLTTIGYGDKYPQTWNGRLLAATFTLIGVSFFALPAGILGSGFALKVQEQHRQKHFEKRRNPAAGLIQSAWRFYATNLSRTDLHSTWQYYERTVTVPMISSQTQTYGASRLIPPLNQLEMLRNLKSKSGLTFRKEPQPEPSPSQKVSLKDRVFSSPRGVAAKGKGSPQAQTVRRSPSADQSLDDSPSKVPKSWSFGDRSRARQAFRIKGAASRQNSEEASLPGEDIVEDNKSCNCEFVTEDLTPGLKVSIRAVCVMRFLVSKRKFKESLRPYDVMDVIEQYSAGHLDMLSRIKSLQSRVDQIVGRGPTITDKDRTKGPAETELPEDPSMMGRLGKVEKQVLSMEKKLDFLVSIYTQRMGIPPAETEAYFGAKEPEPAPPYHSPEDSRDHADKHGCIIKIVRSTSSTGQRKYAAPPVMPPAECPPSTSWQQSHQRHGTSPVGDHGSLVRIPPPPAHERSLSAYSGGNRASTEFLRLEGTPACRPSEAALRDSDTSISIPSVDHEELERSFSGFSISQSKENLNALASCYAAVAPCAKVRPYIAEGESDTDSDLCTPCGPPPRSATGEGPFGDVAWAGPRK
KCNQ2 inh – KCNQ2 (rat) channel inhibition | B-score at 10 µM | CHO-K1 KCNQ2, FluxOR thallium flux, 20 min; stronger effect = lower value | hit rate 1.1% among 310,000 | AID 2156 | O88943;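 active = fluorescence ratio B-score at most minus 3 library SDs, with starting brightness B-score within 2 library SDs, cut at about -5.5 in these data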
Numbers without * were called inactive; i = inactive; / = no result shown.

SMILES | KCNQ2 enhance | KCNQ2 inh
COc1ccc(CNC(=O)C(c2ccc(C)o2)N(Cc2cccs2)C(=O)Cc2cccs2)cc1 (centres undefined) | -6.4 | -6.4*
COc1cc(C(C(=O)NC2CCCCC2)N(C(=O)c2cnccn2)c2ccccc2)cc(OC)c1OC (centres undefined) | / | i
C=CCN(c1cccc(C(F)(F)F)c1)S(=O)(=O)c1cccc(C(=O)OCC(=O)Nc2ccccc2)c1 | 7.5* | i
CCOc1ccc(C(=O)NCC(c2ccco2)N2CCc3ccccc3C2)cc1 (centres undefined) | -6.4 | -6.4*
CCOc1ccc(CCNC(=O)COc2cccc(-n3cnnn3)c2)cc1OCC | 0.67 | i
Cc1cc(Br)c(NC(=O)COC(=O)C2CC2C)c(Br)c1 (centres undefined) | 3.5 | i
O=S(=O)(c1ccccc1Cl)N1CCCC1c1nc(-c2cccc(Cl)c2)no1 (centres undefined) | -6.3 | -6.3*
CN1CCN(/N=C/c2ccc(-c3ccccc3)cc2)CC1 | / | i
Clc1ccc(CSc2nncn2-c2ccccn2)cc1 | 0.68 | i
Cn1c(CNc2nc3ccccc3n2CCN2CCCCC2)nc2ccccc21 | / | i
O=C(Sc1cccc2cccnc12)c1ccccc1Br | -6.2 | -6.2*
CC1=NN(C(N)=S)C(=O)C1N=Nc1ccccc1Cl (centres undefined) | / | i
COc1cc(CN(C(=O)c2ccco2)C2CCS(=O)(=O)C2)cc(OC)c1OC (centres undefined) | / | i
O=C(C1=C[C@@H](c2ccccc2)C[C@@H](OCc2ccc(CO)cc2)O1)N1CCN(Cc2ccc3c(c2)OCO3)CC1 | -5.8 | -5.8*
COC(=O)CNC(c1ccccc1)c1cc(C)ccc1NS(=O)(=O)c1ccc(C)cc1 (centres undefined) | / | i
O=C(CCN1C(=O)C2CCCCC2C1=O)NNC(=O)c1cccc(Cl)c1 (centres undefined) | 0.27 | i
O=C(C1CCN(S(=O)(=O)c2cc(Cl)ccc2Cl)CC1)N1CCOCC1 | / | i
O=C(C[n+]1cccc(/C=N/O)c1)N1CCCc2ccccc21 | / | i
CCC(C)n1c(SCC(=O)NC2CCS(=O)(=O)C2)nc2ccccc2c1=O (centres undefined) | / | i
O=C(COc1ccccc1)NC(NC(=S)Nc1ccccc1O)C(Cl)(Cl)Cl (centres undefined) | -6.2 | -6.2*
CCCCCC(=O)Nc1cccc2ccccc12 | 5.7* | i
COc1ccc(Cl)cc1NC(=S)NC1CCCC1 | / | i
Cc1nn(CC(=O)Nc2ccc(S(=O)(=O)N(C)C)cc2)c(C)c1[N+](=O)[O-] | 1.1 | i
O=C1CSC(c2ccccc2F)N1CCN1CCCCC1 (centres undefined) | 0.16 | i
COc1cc(C(=O)OCC(=O)N2c3ccccc3NC(=O)C2(C)C)ccc1OCC(C)C | / | i
SMILES | KCNQ2 enhance | KCNQ2 inh
C=CCN(c1nc(C)cc(OC)n1)S(=O)(=O)c1ccc(C)cc1 | / | i
C=CCc1cc(Cl)ccc1OCCCNC(C)C | 0.39 | i
NS(=O)(=O)c1ccc(CNC(=O)c2sccc2-c2ccccc2)cc1 | 1.7 | i
Cc1sc2ncn(CCn3cnc4sc(C)c(C)c4c3=O)c(=O)c2c1C | / | i
COc1ccccc1NC(=O)CN1CCN(c2ccccc2F)CC1 | -5.8 | -5.8*
CCC(CC)C(=O)N1CCN(c2ccccc2)CC1 | / | i
COc1ccccc1-c1cc(C(=O)NC2CCN(C)CC2)c2ccc(Cl)c(C)c2n1 | -5.8 | -5.8*
COc1ccc(C(=O)/C=C/Nc2ccc([N+](=O)[O-])cc2)cc1 | / | i
Cc1ccc2c(c1)C1CN(C)CCC1N2CC(=O)N(C)c1ccccc1 (centres undefined) | 5.6* | i
O=S(=O)(NCCN1CCCC1)c1ccc(C(F)(F)F)cc1 | / | i
CCOC(=O)c1c(-c2cccs2)csc1NC(C)=O | / | i
C/C(=N\Nc1nncc2ccccc12)c1ccc(O)cc1 | 0.41 | i
O=C(O)CC1(CC(=O)Nc2ccc(F)c(Cl)c2)CCCCC1 | 1.8 | i
CCCOc1ccc(C(=O)NNC(=S)NC(C)=O)cc1 | 0.83 | i
O=C(OCc1ccccc1)c1cccc(-c2nnc(-c3ccccc3)o2)c1 | -6.3 | -6.3*
CCC(C)(C)NC(=O)CN(CC1CCCO1)C(=O)CNS(=O)(=O)c1ccccc1 (centres undefined) | / | i
CCc1ccc(NC(=O)[C@H](Cc2c[nH]c3ccccc23)NC(=O)[C@@H]2Cc3ccccc3CN2)cc1 | / | i
CN(C)CC/C=C1/c2ccccc2Sc2c(O)cc(Cl)cc21 | / | i
O=C(N1CCC(n2nc(-c3ccccc3)oc2=O)CC1)C1(c2ccc(Cl)cc2)CC1 | -8.2 | -8.2*
CN1CCN(CC(O)Cn2c3ccccc3c3ccccc32)CC1 (centres undefined) | / | i
O=C(NCc1ccccc1)C(c1ccncc1)N(C(=O)c1csnn1)c1ccccc1F (centres undefined) | / | i
O=S(=O)(c1ccc(F)c(F)c1)N1CCN(S(=O)(=O)c2cccs2)CC1 | / | i
COc1ccc(OCC(O)CN2CCc3ccccc3C2)cc1 (centres undefined) | 0.26 | i
CCOC(=O)C1=C(C)N=c2s/c(=C/c3ccccc3)c(=O)n2C1c1ccc(OC)c(OC)c1 (centres undefined) | / | i
Cc1ccc(OCC(=O)N/N=C2\CCOc3c(C)cccc32)cc1 | -6.8 | -6.8*
SMILES | KCNQ2 enhance | KCNQ2 inh
CN(CC1CCOCC1)C(=O)CC1C(=O)NCCN1CC(c1ccccc1)c1ccccc1 (centres undefined) | -5.9 | -5.9*
CCOC(=O)c1c(NC(=O)C2c3ccccc3Oc3ccccc32)sc(C(C)=O)c1C | -5.7 | -5.7*
O=C(Nc1cc(C(F)(F)F)ccc1Cl)C(Sc1ccccn1)c1ccccc1 (centres undefined) | / | i
CCOC(=O)c1c(-c2ccc(C)o2)csc1NC(=O)CN1CCOCC1 | / | i
Cc1cccc(C(=O)NC2CCN(CC(=O)Nc3ccccc3Cl)CC2)c1 | / | i
Clc1ccc(SCc2nc3ccccc3[nH]2)cc1 | / | i
O=C(CSC1=NS(=O)(=O)c2cc(F)ccc2N1)Nc1ccccc1 | / | i
O=c1cc(-c2c(O)c3ccccc3n(Cc3ccccc3)c2=O)[nH][nH]1 | -6.8 | -6.8*
CCCOc1ccc(CCC(=O)N/N=C/c2ccco2)cc1 | 1.3 | i
Cc1ccc(S(=O)(=O)N(C)CCCC(=O)Nc2ccc(C)cc2C)cc1 | 6.2* | i
O=C(Nc1ccnn1C1CCN(Cc2ccccc2OC(F)F)CC1)c1cccnc1 | 0.26 | i
CCOc1ccc(C(C)=O)cc1CSC(=N)N | 0.92 | i
CC(CCc1ccccc1)NC(=O)C(Cc1ccccc1)NS(=O)(=O)c1cccs1 (centres undefined) | -5.7 | -5.7*
COc1ccc(CCNC(=O)CSc2nn(-c3ccccc3)c(=S)s2)cc1 | 1.1 | i
Cc1nc(N)sc1-c1csc(Nc2ccccn2)n1 | 6.8* | i
Cc1ccc(C)c(SCC(=O)Nc2oc(C)c3c(C)n[nH]c(=O)c23)c1 | 3.2 | i
COc1ccc(C)cc1S(=O)(=O)N1CCCC(C(=O)N2CCN(c3ccccc3F)CC2)C1 (centres undefined) | / | i
CCC(Sc1nc(C)cc(C)n1)C(=O)O (centres undefined) | 6.2* | i
CCn1nc(C)c(CN2CCC(C(=O)Nc3cccc(-c4cccc(F)c4)c3)CC2)c1C | / | i
COc1ccc(/C=N/Nc2nc(N3CCCC3)nc(N3CCCC3)n2)cc1O | -6.3 | -6.3*
